According to PubChem BioAssay (NCATS):
Records with an inconclusive call do not appear. A call without a number means that no potency is given here. The source made the active and inactive calls. Calls follow the shape of the dose curve; as a rule, active = well fitted inhibition curve with a large enough effect; inconclusive = small, poorly fitted or top-dose-only effect; inactive = no such curve, though single readings can be large or run the other way.

What was measured:
[1] = test system: Zika virus NS2B-NS3 protease (unlinked complex); experiment: Primary screen GU Rhodamine qHTS for Zika virus inhibitors: Unlinked NS2B-NS3 protease assay (AID 1347159); also: nearly all actives have a fitted effect of over 60% in size
Summary of the method: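 Noncovalent NS2B hydrophilic domain/NS3 protease complex (25 nM final) in 10 mM Tris-HCl pH 8.0, 0.01% Tween 20, preincubated 15 min with compounds (up to 114 microM), then 1.5 microM Rhodamine110 substrate. Fluorescence change over 15 min fitted to 4-parameter Hill.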

[2] = test system: Zika virus NS2B-NS3 protease (linked construct); experiment: Primary screen NINDS Rhodamine qHTS for Zika virus inhibitors (AID 1347160); also: nearly all actives have a fitted effect of over 55% in size
Summary of the method: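 Purified NS2B-NS3 protease with the NS2B hydrophilic domain joined by a flexible linker (25 nM) in 10 mM Tris-HCl pH 8.0, 0.01% Tween 20, preincubated 15 min at RT with compound; Rhodamine110 peptide substrate 1.5 µM; fluorescence change over 15 min; 4-parameter Hill fit.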

| Compound | Potency [1] | Potency [2] |
| --- | --- | --- |
| CC(=O)OC12COC1CC(O)C1(C)C(=O)C(O)C3=C(C)C(OC(=O)C(O)C(NC(=O)OC(C)(C)C)c4ccccc4)CC(O)(C(OC(=O)c4ccccc4)C21)C3(C)C (stereo unspecified) | inactive | inactive |
| C=C1CCC[C@]2(C)CC[C@@H](C(=C)C(=O)O)[C@H](O)[C@@H]12 | inactive | inactive |
| COc1cc(OC)c(/C=C/S(=O)(=O)Cc2ccc(OC)c(NCC(=O)O)c2)c(OC)c1 | inactive | inactive |
